Compound activity from PubChem BioAssay.
FBPA Giardia inh – blocks Giardia fructose-bisphosphate aldolase activity; purified Giardia FBPA; A8B2U2; actives 0.71% (n = 290,000); Potency, µM (series often up to 59.6 µM), inactives show top-dose activity, negative = inhibition, actives largely listed as inhibitors; further: potency means the concentration at half of the fitted maximal effect; on the % scale 0 is the no-effect control and ±100 the full control effect; nearly all actives have a fitted effect of over 55% in size
Target sequence (A8B2U2 whole entry, looked up): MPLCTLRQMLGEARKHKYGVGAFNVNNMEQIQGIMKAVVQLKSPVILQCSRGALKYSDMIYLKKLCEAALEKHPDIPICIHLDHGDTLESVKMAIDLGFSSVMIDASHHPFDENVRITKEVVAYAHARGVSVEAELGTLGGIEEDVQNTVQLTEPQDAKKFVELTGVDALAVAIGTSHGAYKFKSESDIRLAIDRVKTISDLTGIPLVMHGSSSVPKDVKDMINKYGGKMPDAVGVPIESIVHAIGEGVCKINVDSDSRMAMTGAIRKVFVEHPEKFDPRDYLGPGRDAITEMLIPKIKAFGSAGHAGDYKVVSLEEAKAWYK
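Giardia FBPA (40 nM reagent) was preincubated 10 min at RT with compound (up to 57.5 uM final), then substrate plus GAPDH/TPI/NAD/arsenate coupling system with diaphorase/resazurin was added; resorufin fluorescence (525/598 nm) was read after 20 min.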
NS1 function inh – inhibitors of influenza NS1 protein function. Potency, µM (top dose mostly 46.1 µM), inactives show at the highest dose activity, positive = more growth. actives 0.4% (n = 270,000). AID 2326; calls by dose curve; further: potency means the concentration at half of the fitted maximal effect; actives are rising curves; nearly all actives have a fitted effect of over 50% in size
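Recovery from NS1-induced slow growth read by OD600 in budding yeast switched to galactose assay medium (pH 6.0, -URA) at 1:100 dilution. Compound 23 nl per well; the matching strain lacking NS1 serves as control.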
Cycloheximide cs – counter-screen hit for Shiga toxin inhibitors, cycloheximide; cell reporter, cycloheximide protein synthesis inhibition counterscreen; max response, %; actives 12% (n = 300,000); AID 2314; in the data active means max response mostly above about 13%, no sharp cut-off; inactive means mostly below about 14%; further: read at 38.3 µM for the half of the compounds with a filed dose; 0% is about no effect
Shiga toxin inh – Shiga toxin inhibition; Vero cells, Shiga toxin protein synthesis inhibition reporter; actives 9.2% (n = 290,000); inhibition, % at 38.7 µM; in the data active means inhibition mostly above about 28%, no sharp cut-off; inactive means mostly below about 43%; further: 0% is about no effect
LmPK inhibitor – blocks Leishmania mexicana pyruvate kinase activity; Q27686; purified LmPK, Kinase-Glo ATP luminescence, 1 h; Potency, µM (titrated, usually from 57.5 µM), without a hit: at the highest dose activity change, negative = inhibition, actives largely listed as inhibitors; actives 0.37% (n = 290,000); AID 1721; further: potency means the concentration at half of the fitted maximal effect; on the % scale 0 is the no-effect control and ±100 the full control effect
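Purified LmPK (0.1 nM) converted ADP (0.1 mM) to ATP with PEP (0.5 mM) in imidazole buffer pH 7.2 with KCl and MgCl2, 1 h at room temperature. ATP was read by Kinase-Glo luminescence; data normalized to uninhibited and no-enzyme controls.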
* hit, by the source's call; ? = inconclusive; · = not tested or not shown; [ ] = dose if it differs, or a comment. Only some compounds are listed: those with a hit (about 14% of all), similar ones and a draw of the others. Unless noted, the call rests on the fitted dose curve; in most records, active means well fitted curve in the direction sought with a large enough effect; inconclusive means small, poorly fitted or top-dose-only effect, or another doubt; inactive means no such curve, though single readings can be large; an effect the other way counts as inactive or inconclusive.

SMILES	FBPA Giardia inh	NS1 function inh	Cycloheximide cs	Shiga toxin inh	LmPK inhibitor
COc1cc(C(=O)Nc2ccc(C)cn2)c([N+](=O)[O-])cc1OC	-13%	·	1	-1	-1%
C=CCC(CC(O)COCCC)C(=O)NNC(=S)Nc1ccccc1 (configuration not stated)	0%	1%	36*	71*	-1%
COc1cccc2sc(NNC(=O)C3=COCCO3)nc12	4%	·	40*	87*	7%
c1ccc2oc(SCc3cn4ccsc4n3)nc2c1	?	-39%	50*	119*	-18%
CC(C)CC(NC(N)=O)C(=O)Nc1ccc2c(c1)OCO2 (configuration not stated)	-20%	·	30*	49	2%
CCOc1ccc2nc(N3CCOCC3)nc(C)c2c1	-9%	-11%	53*	99*	3%
COc1ccc2c(c1)C1(Nc3ccccc3C(=O)N1c1ccccc1)C(=O)N2 (configuration not stated)	-7%	-9%	2	-1	-1%
CN1C(C(=O)Nc2cccc(O)c2)=CC(c2ccco2)=NS1(=O)=O	3%	16%	10*	8	-1%
COC(=O)c1ccc(OCC(=O)c2ccccc2OC)cc1	-6%	-2%	22*	54	8%
Cc1c(Cl)cccc1Nc1nc(N)nc(CSC(=S)N2CCOCC2)n1	-1%	·	39*	76	0%
COc1ccc(C(=O)Oc2c(C)occc2=O)cc1OC	2%	-1%	-3	-3	-8%
CC(=O)Nc1ccc(/C=C2/Sc3ccccc3C2=O)cc1	1%	-3%	10	22	-8%
Brc1ccccc1-c1nnc(SCc2nc3ccccc3s2)o1	-1%	-3%	53*	101*	-2%
O=C(Nc1cccnc1Cl)c1cccnc1Cl	2%	0%	-4	-11	-10%
CC(Cc1ccccc1)NC(=O)c1cc2ccccc2o1 (configuration not stated)	4%	-10%	59*	141*	2%
CS(=O)(=O)NC1c2cccc3cccc(c23)C1N1CCOCC1 (configuration not stated)	-4%	1%	-3	-16	-1%
Cn1cnc(S(=O)(=O)NC2CCN(Cc3ccccc3)CC2)c1	6%	4%	-2	1	1%
Cc1ccc2oc(=O)c(/C=C(\O)c3cccs3)nc2c1	?	-1%	72*	77*	8%
O=C(COC(=O)CNC(=O)c1ccc(Cl)cc1Cl)NC1CCCCC1	·	3%	14	-3	-7%
COc1cc(Cl)ccc1OCc1cc(C(=O)NC(C)Cc2cccnc2)no1 (configuration not stated)	·	-45%	48*	53*	-7%
Cc1nc(CC(=O)Nc2nc(-c3ccccc3)cs2)cs1	-15%	-54%	29*	80*	-6%
COc1ccc(CC(=O)Nc2ccc(/C(C)=N/NC(=O)c3ccc(OC)cc3OC)cc2)cc1	20%	-4%	28*	50*	1%
CC(C)(C)[C@@H]1C=C(C(N)=O)O[C@H](OCc2ccc(CO)cc2)C1	-16%	-1%	-4	-2	1%
CCCc1cc(C(=O)Nc2ccc(F)c(Cl)c2)no1	-2%	-21%	31*	94*	-15%
CCN(CC)S(=O)(=O)c1cc(NC(=O)Cc2n[nH]c(=O)c3ccccc23)ccc1C	2%	-1%	-2	16	0%
SMILES	FBPA Giardia inh	NS1 function inh	Cycloheximide cs	Shiga toxin inh	LmPK inhibitor
Cc1nnc(NC(=O)CSc2nccn2Cc2ccccc2)s1	·	-4%	9	-1	-8%
CC(C)C[C@@H](CC(=O)N[C@@H](CCCN)CC(=O)N[C@@H]1CCNC[C@H]1C(=O)N[C@H](CC(=O)N[C@@H](CCC(=O)O)CC(=O)O)CC(C)C)NC(=O)[C@@H]1CNCC[C@H]1N	-21%	·	·	·	·
CC(C)Oc1ccc(CNC(=O)c2ccc3c(c2)N(C)CCS3)cc1	-9%	15%	35*	54*	0%
Cc1ccc(-c2nnc(SCC(=O)N3CCCC3)o2)cc1C	13%	-62%	36*	72*	-4%
Cn1c(NCc2cccc(Br)c2)nc2ccccc21	-1%	-15%	13*	26*	0%
Cc1ccc(NC(=O)COC(=O)CN2C(=O)COc3ccccc32)cc1	-1%	-18%	6	-9	1%
Cc1ccc(NC(=O)CN2C(=O)C3CC=C(Cl)CC3C2=O)cc1 (configuration not stated)	2%	1%	-1	6	1%
O=C(COc1ccc(Cl)cc1)NC1CCSC1=O (configuration not stated)	3%	0%	19*	53*	-6%
CC1(OC(=O)C2CCCC2)C(=O)C=C2C=C(c3ccsc3)N(c3ccc(CO)cc3)C=C2C1=O (configuration not stated)	4%[12.9 µM]	·	·	·	-10%[11.5 µM]
O=C(NCc1cccnc1)c1cc(-c2cccs2)on1	3%	-9%	60*	37*	1%
CC1(C(=O)OCC(=O)NC(=O)NCc2ccccc2)CC1(Cl)Cl (configuration not stated)	-8%	·	11	-2	3%
CC(C)Oc1ccc(CN2CCC(n3nccc3NC(=O)CCc3ccccc3)CC2)cc1	3%	-4%	6	-7	7%
COc1ccc(C(=O)N2CCN(S(=O)(=O)c3ccc(C)cc3C)CC2)cc1OC	6%	-48%	11	-10	-1%
O=C1OCCC1N(C(=O)C1CC1)c1cccc(Cl)c1 (configuration not stated)	7%	·	-4	-8	·
Cc1ccc(-c2nn(-c3ccccc3)cc2NC(=O)c2ccccc2)cc1	-8%	-2%	19*	44*	2%
C/C(O)=C\c1nc2ccccc2oc1=O	-20%	-87%	25*	47*	-1%
Cc1ccc(Nc2nc(-c3sc(C)nc3C)cs2)cc1	5%	-56%	25*	58*	0%
C/C(=N\NS(=O)(=O)c1ccc(C)c([N+](=O)[O-])c1)c1ccc2c(c1)OCO2	1%	·	27*	19	0%
CN1C2CCC1CC(OC(=O)C(O)c1ccccc1)C2 (configuration not stated)	-4%	-1%	·	·	·
CCOc1cccc(CNc2ccc(O)cc2)c1OCc1ccc(Cl)cc1	?	-10%	-1	6	0%
CSc1nc(C)cc(Nc2ccc(O)c(CN3CCCCC3)c2)n1	·	-10%	·	·	·
Cc1cc2cc(CCNC(=O)c3ccc(C)c([N+](=O)[O-])c3)c(=O)[nH]c2cc1C	18%	26%	-3	-10	6%
O=C(NN1CCCCC1)c1cccc(COc2ccc(Cl)cc2)c1	0%	-1%	76*	90*	3%
CC(C)c1ccc(N)c(S(=O)(=O)O)c1	-4%	3%	1	-8	4%
O=C(Nc1ccc(F)cc1)C1CCN(S(=O)(=O)c2ccc3[nH]c(=O)oc3c2)CC1	·	4%	1	-2	7%
SMILES	FBPA Giardia inh	NS1 function inh	Cycloheximide cs	Shiga toxin inh	LmPK inhibitor
COC(=O)c1ccc(NC(=O)c2ccccc2)o1	-3%	-1%	38*	81*	-6%
CCn1c(SCC(N)=O)nnc1-c1ccco1	7%	-4%	-4	-8	15%
CCc1nnc2n1N=C(c1ccc(-c3ccc(Cl)cc3Cl)o1)CS2	·	2%	·	·	·
COc1ccccc1NC(=O)C(=O)N/N=C(\C)CC(=O)Nc1ccc(OCc2ccccc2)cc1	1%	6%	23	21	3%
O=C(CSc1cn(CCNC(=O)c2cccs2)c2ccccc12)NCc1ccccc1	-2%	1%	11*	15	4%
N#CC(C#N)=c1ccc2c(c1)N1C3=C(CCCC3)CC3CCCCC31N=2 (configuration not stated)	-3%	-81%	-1	-10	18µM*
CCCC(=O)Nc1nnc(SCC(=O)N2CCCCC2)s1	-24%	13%	-4	-4	5%
